High-throughput results as filed in PubChem BioAssay.
C_diff_HTS: inhibitors of Clostridium difficile growth; Clostridium difficile clinical isolate growth, OD600, 24 h; active compounds read low; 86,000 compounds, 0.25% hits; AID 1259249; growth activity, negative = inhibition, % at 16 µg/mL (by protocol);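 active = mean growth activity at or below -80% and every replicate also at or below -80%; inconclusive = mean at or below -80% but some replicate above -80%; inactive = mean growth activity above -80%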;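 also: 0% = DMSO wells and -100% = levofloxacin 16 µg/mL wells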
T_cruzi_growth-1: blocks T. cruzi growth in NIH3T3 culture. T. cruzi beta-gal in NIH3T3, GalScreen luminescence, 90 h. 77,000 compounds, 5.9% hits. inhibition, % at 8.34 µM. AID 624255;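 active = mean inhibition above about 93%, with at least 55% of replicates each passing it, limit read from the data, passing the limit was not always enough; inconclusive = only one of those two conditions holds; inactive = neither condition holds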
Pf_Dd2_growth: blocks growth of Plasmodium falciparum Dd2 parasites; AID 1159554; P. falciparum Dd2 growth, SYBR Green, 72 h; active compounds read low; 94,000 compounds, 2.3% hits; activity change, % at 10 µM; in the data active = activity change below about -80%; inconclusive = no clear call, values can overlap the other calls
T_cruzi_growth-2: Trypanosoma cruzi proliferation inhibition. shares compounds with T_cruzi_growth-1. T. cruzi beta-gal in NIH3T3, GalScreen luminescence, 90 h. inhibition, % at 8.35 µM. 5,600 compounds, 72% hits;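 active = mean replicate inhibition above about 95% and at least 55% of replicates individually reaching it, limit read from the data; inconclusive = only one of the two criteria is met; inactive = neither criterion is met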
T_cruzi_growth-3: Trypanosoma cruzi proliferation inhibition | shares compounds with T_cruzi_growth-1 | T. cruzi beta-gal in NIH3T3, GalScreen luminescence, 90 h | inhibition, % at 2.09 µM | 5,600 compounds, 21% hits | AID 651740;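 active = mean inhibition above about 95%, with at least 55% of replicates also reaching it, limit read from the data; inconclusive = meets just one of the two conditions; inactive = meets neither condition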;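 also: plate controls were neutral control median for no effect and positive control median for full effect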
NIH3T3_tox: cytotoxicity in mouse NIH/3T3 fibroblasts | NIH/3T3 viability, CellTiter-Glo ATP luminescence, 90 h | cytotoxicity (signal decrease), % at 8.35 µM | 5,600 compounds, 14% hits | shares compounds with T_cruzi_growth-1;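 active = mean signal decrease across replicates above about 35% based on untreated-well scatter, with enough replicates individually passing, limit read from the data; inconclusive = no rule stated though some were filed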;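 also: 0% = median of neutral control wells and 100% = median of positive control wells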
NIH3T3_tox_2: cytotoxicity in mouse NIH/3T3 fibroblasts | shares compounds with T_cruzi_growth-1 | NIH/3T3 viability, CellTiter-Glo ATP luminescence, 90 h | inhibition, % at 24.9 µM | 5,600 compounds, 56% hits | AID 651744;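 active = mean loss of cell viability signal at or above a set limit, and enough replicates individually reaching it; inconclusive = meets only the mean limit or only the replicate share; inactive = meets neither condition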;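 also: 0% = median of neutral control wells and 100% = median of positive control wells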
Numbers without * were called inactive; ? = inconclusive; . = no result given. Only some compounds are listed: those with a hit (about 6.8% of all), similar ones and a draw of the others.

SMILES C_diff_HTS T_cruzi_growth-1 Pf_Dd2_growth T_cruzi_growth-2 T_cruzi_growth-3 NIH3T3_tox NIH3T3_tox_2
Cc1ccccc1-c1ccc2c(c1)O[C@H](CN(C)C(=O)Nc1ccccc1)[C@@H](C)CN([C@@H](C)CO)S2(=O)=O -9.7 91.9* -41.0 102.2* 56.0 ? 63.8*
C[C@@H]1CCCCO[C@@H](CN(C)Cc2ccncc2)[C@H](C)CN([C@@H](C)CO)C(=O)c2cc(NS(C)(=O)=O)ccc2O1 0.8 39.8 13.5 . . . .
C[C@@H]1CN([C@@H](C)CO)C(=O)c2cc(NC(=O)c3ccncc3)ccc2O[C@H]1CN(C)Cc1ccc(C(F)(F)F)cc1 4.7 99.8* -22.7 23.8 -3.9 9.5 35.6
C[C@H](CO)N1C[C@H](C)[C@H](CN(C)C)Oc2cc(C#Cc3cccc(F)c3)ccc2S1(=O)=O 7.4 -42.3 -56.5 . . . .
COc1ccc(-c2ccc([C@@H]3[C@@H](CO)N(C(=O)NC(C)C)[C@H]3C#N)cc2)cc1 -11.4 88.3 -18.5 . . . .
CCCNC(=O)[C@H]1[C@H](CO)[C@H]2Cn3c(ccc(-c4cccc(OC)c4)c3=O)[C@@H]1N2CC -1.8 . 8.8 . . . .
C[C@@H]1CN([C@H](C)CO)C(=O)c2ccccc2-c2ccccc2CO[C@@H]1CN(C)S(=O)(=O)c1ccc(C(F)(F)F)cc1 2.1 82.9 -4.2 . . . .
C[C@H]1CN([C@@H](C)CO)C(=O)c2ccccc2-c2ccccc2CO[C@H]1CN(C)S(=O)(=O)c1ccc(C(F)(F)F)cc1 3.1 107.7* -81.1* 105.3* 55.0 14.1 5.1
C[C@H](CO)N1C[C@H](C)[C@H](CN(C)S(=O)(=O)c2cn(C)cn2)Oc2ccc(NC(=O)NC3CCCCC3)cc2C1=O 2.8 17.4 23.4 . . . .
COc1ccc2c3c([nH]c2c1)[C@H](CO)N(Cc1ccccc1)CC31CN(CC2CC2)C1 3.8 . -69.4 . . . .
C[C@@H]1CN([C@H](C)CO)S(=O)(=O)c2ccc(C#CCN(C)C)cc2O[C@H]1CN(C)Cc1ccc(F)cc1 -10.3 115.5* -69.8 ? 91.0 56.9* 107.4*
C[C@H](CO)N1C[C@H](C)[C@@H](CN(C)Cc2ccc(Oc3ccccc3)cc2)Oc2ccc(NC(=O)Nc3ccc(C(F)(F)F)cc3)cc2C1=O . 67.7 -64.9 . . . .
COc1ccccc1-c1ccc([C@H]2[C@@H](CO)N(C(=O)C3CC3)[C@H]2C#N)cc1 8.5 102.6* 38.3 41.2 20.5 -0.3 -1.6
C/C=C/c1ccc2c(c1)O[C@@H](CN(C)C(=O)c1cccc(F)c1)[C@@H](C)CN([C@@H](C)CO)S2(=O)=O 0.2 ? -58.1 86.4 31.5 13.4 ?
C[C@@H]1CN([C@@H](C)CO)S(=O)(=O)c2ccc(/C=C/c3ccccc3)cc2O[C@H]1CN(C)C(=O)c1ccccc1 5.0 126.6* -78.0 110.0* 73.6 55.4* 85.0*
C[C@H](CO)N1C[C@H](C)[C@@H](CN(C)Cc2ccc(C(F)(F)F)cc2)Oc2ccc(NC(=O)Nc3cccc4ccccc34)cc2C1=O 3.2 100.1* 10.7 107.2* 59.9 23.5 11.6
O=C(c1ccc(F)cc1)N1CC[C@@H]2[C@H]1c1cc(C3=CCCCC3)ccc1N[C@@H]2CO -16.9 10.8 -0.3 . . . .
C[C@@H]1CN([C@H](C)CO)S(=O)(=O)c2ccc(C#CCN(C)C)cc2O[C@@H]1CN(C)Cc1ccncc1 -1.9 24.6 5.8 . . . .
CS(=O)(=O)N1[C@H](C#N)[C@H](c2ccc(C#CC3CCCCC3)cc2)[C@@H]1CO -16.2 ? -42.0 100.9* 107.5* 2.0 42.2*
CCN1[C@@H]2c3ccc(-c4ccccc4)c(=O)n3C[C@H]1[C@H](CO)[C@H]2C(=O)NCCCN1CCOCC1 -4.9 30.5 . . . . .
Cc1noc(C)c1S(=O)(=O)Nc1ccc2c(c1)C(=O)N([C@H](C)CO)C[C@@H](C)[C@H](CN(C)C(=O)Nc1ccc(C(F)(F)F)cc1)O2 5.1 28.0 3.2 . . . .
COc1ccc(C#Cc2cnc3c(c2)C(=O)N([C@H](C)CO)C[C@H](C)[C@H](CN(C)C(C)=O)O3)cc1 5.2 109.7* -4.8 89.5 -18.2 21.1 34.4*
